Compound activity from PubChem BioAssay.
ALOX12 inhib – qHTS Assay for Inhibitors of 12-hLO (12-human lipoxygenase); Polyunsaturated fatty acid lipoxygenase ALOX12 (Homo sapiens), P18054; Potency, µM (top dose mostly 57.1 µM), for the others: at the highest dose activity change, negative = inhibition, usual class: inhibitors; hit rate 0.12% among 150,000; purified 12-hLO, xylenol orange hydroperoxide absorbance; active = well fitted curve in the direction sought with a large enough effect; inconclusive = small, poorly fitted or top-dose-only effect, or another doubt; inactive = no such curve, though single readings can be large; an effect the other way counts as inactive or inconclusive; note: potency is the fitted concentration of half-maximal effect; nearly all actives have a fitted effect of over 55% in size
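Purified human 12hLO (150 nM final) was preincubated with compounds for 15 min at room temperature in 25 mM Hepes pH 7.0, 0.01% Triton X-100, then reacted with 40 uM arachidonic acid for 30 min. Hydroperoxide was detected with ferrous iron/xylenol orange.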
PNC inhibitor – High Content Assay for Compounds that inhibit the Assembly of the Perinucleolar Compartment; activity change (PNC), negative = inhibition, % at 10 µM; hit rate 3.1% among 140,000; PC3M PTB-GFP, PNC prevalence imaging, 16 h; active compounds read low;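 active = readout at or below -70, meaning at least 70% loss of cells showing the perinucleolar compartment, a nuclear body marking cancer cells; inconclusive = readout between -30 and a set limit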;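 note: plate controls were DMSO wells for no effect and camptothecin positive control wells for full effect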
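Compounds are pinned in duplicate onto adhered PC3M cells stably expressing GFP-tagged PTB and incubated 16 h at 37 C. Cells are then fixed, nuclei stained with Hoechst, and PNC-positive cells counted.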
IMPase inh – qHTS Assay for Identifying the Cell-Membrane Permeable IMPase Inhibitors | Inositol monophosphatase 1 (Rattus norvegicus), P97697 | inhibition (IP1 accumulation), % at 46.1 µM | CHO-M1 cells, IP1 accumulation, HTRF TR-FRET ratio | AID 901, 2007 | 120,000 tested, under 10 active; active = well fitted curve in the direction sought with a large enough effect in the signal ratio, not every such curve was filed as active; inconclusive = small, poorly fitted or top-dose-only effect, or a change in a side signal; inactive = no such curve, though single readings can be large or run the other way; the % refers to the signal ratio;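 note: cells stimulated with carbachol in lithium chloride buffer; plate controls were DMSO basal wells for no effect and reference inhibitor wells for full effect; higher means more IMPase inhibition seen as more IP1 and lower FRET ratio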
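The IP-One HTRF competitive assay in carbachol-stimulated CHO-M1 cells quantifies cellular IP1. Compounds spanned up to 46 uM final, and activity is expressed as AC50 from concentration-response fits of the ratio and donor data.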
HPGD block – qHTS Assay for Inhibitors of HPGD (15-Hydroxyprostaglandin Dehydrogenase) | 15-hydroxyprostaglandin dehydrogenase [NAD(+)] (Homo sapiens), P15428 | purified HPGD, NADH fluorescence kinetic, PGE2 substrate | Potency, µM, without a hit: top-dose activity change, negative = inhibition, hits mostly inhibitors | hit rate 4.3% among 150,000; note: potency is the fitted concentration of half-maximal effect
Target sequence (P15428 whole entry, looked up): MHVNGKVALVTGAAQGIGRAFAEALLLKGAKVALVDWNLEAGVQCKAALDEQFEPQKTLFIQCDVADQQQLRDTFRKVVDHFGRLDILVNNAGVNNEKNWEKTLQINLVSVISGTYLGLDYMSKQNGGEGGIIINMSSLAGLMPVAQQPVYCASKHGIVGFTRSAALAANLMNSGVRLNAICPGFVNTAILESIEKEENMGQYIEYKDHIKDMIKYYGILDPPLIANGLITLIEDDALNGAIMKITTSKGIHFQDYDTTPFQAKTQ
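20 nM HPGD preincubated 15 min at room temperature with compound in 50 mM Tris-HCl pH 8, 0.01% Tween 20. Started with 1 mM NAD+ and 30 uM prostaglandin E2; NADH fluorescence (360/450 nm) read 5 times over 30-s intervals, last minus first.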
ALDH1A1 inh – qHTS Assay for Inhibitors of Aldehyde Dehydrogenase 1 (ALDH1A1) | Aldehyde dehydrogenase 1A1 (Homo sapiens), P00352 | Potency, µM (top dose mostly 75.3 µM), without a hit: at the top dose activity, negative = inhibition, usual class: inhibitors | hit rate 7.3% among 220,000 | Purified ALDH1A1, NADH fluorescence, propionaldehyde substrate;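 note: potency is the fitted concentration of half-maximal effect; plate controls were no enzyme wells and a reference inhibitor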
Target sequence (P00352 whole entry, looked up): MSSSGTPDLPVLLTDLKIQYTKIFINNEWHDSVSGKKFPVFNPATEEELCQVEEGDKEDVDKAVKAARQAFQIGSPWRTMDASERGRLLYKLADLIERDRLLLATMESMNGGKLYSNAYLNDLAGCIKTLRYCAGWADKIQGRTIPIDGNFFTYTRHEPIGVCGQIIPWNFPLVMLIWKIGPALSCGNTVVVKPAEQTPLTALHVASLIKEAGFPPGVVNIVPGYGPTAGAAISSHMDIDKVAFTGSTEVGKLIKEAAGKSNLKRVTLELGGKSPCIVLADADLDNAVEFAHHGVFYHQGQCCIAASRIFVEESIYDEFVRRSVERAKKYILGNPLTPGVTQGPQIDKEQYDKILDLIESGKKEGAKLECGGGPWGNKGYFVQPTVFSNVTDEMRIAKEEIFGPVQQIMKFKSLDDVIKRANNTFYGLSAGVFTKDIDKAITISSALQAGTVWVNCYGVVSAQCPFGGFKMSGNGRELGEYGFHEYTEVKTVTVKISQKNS
IMPase Li cell – qHTS Assay for Identifying the Cell-Membrane Permeable IMPase Inhibitors: Potentiation with Lithium; hit rate 0.35% among 210,000; AID 1457, 2008; CHO-M1 cells, IP1 TR-FRET (IP-One), carbachol + lithium; Potency, µM (top dose mostly 59.4 µM), for inactives: top-dose activity, negative = IMPase inhibition, usual class: inhibitors; active = well fitted curve in the direction sought with a large enough effect; inconclusive = small, poorly fitted or top-dose-only effect, or another doubt; inactive = no such curve, though single readings can be large; an effect the other way counts as inactive or inconclusive;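 note: IP1 builds up when IMPase is blocked and the TR-FRET signal falls; potency is the fitted concentration of half-maximal effect; plate controls were basal vehicle for no effect and high inhibitor control for full effect; nearly all actives have a fitted effect of over 50% in size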
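Steps: plate 2000 CHO-M1 cells per well and culture 16–30 h; add compound and lithium; incubate 30 min, 37C; add d2-IP1 tracer and Eu cryptate anti-IP1 antibody in lysis buffer; read after 10 min at room temperature.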
* marks the source's active call; other numbers are inactive results; u = inconclusive; x = no result shown; [ ] = remark or other dose. Compounds with a hit are over-represented: about 11% of the library has one in this group of screens. Unless noted, calls come from the whole dose curve; as a rule, active = well fitted inhibition curve with a large enough effect (not every such curve was filed as active); inconclusive = small, poorly fitted or top-dose-only effect, or another doubt; inactive = no such curve, though single readings can be large or run the other way. Unless noted, % is set by controls: 0 for no effect and ±100 for the full control effect.

SMILES	ALOX12 inhib	PNC inhibitor	IMPase inh	HPGD block	ALDH1A1 inh	IMPase Li cell
COC(=O)[C@@H](NC(=O)Nc1ccc(OC(F)(F)F)cc1)C(C)C	0.0%	0.0	-8.8	28.2µM*	u	-2.3%[38.3 µM]
C/C(=N\NC(=O)c1cccc(N/N=C(\C)c2ccccc2)c1)c1ccccc1	-5.0%	u	-4.7	u	11.9µM*	1.2%
Cc1c(Cl)cccc1NC(=O)Cn1cccc1	2.4%	-0.1	4.8	17.8µM*	7.6%	-14.6%[38.3 µM]
COc1cc(C2=NOC(C(=O)N3CCCc4ccccc43)C2)cc(OC)c1OC (centres undefined)	-5.7%	u	2.5	-14.7%	u	14.4%[38.3 µM]
O=C1CCCC2=C1C(c1ccco1)Nc1ccc(C(=O)c3ccccc3)cc1N2 (centres undefined)	-18.4%	u	4.6	-28.4%	20µM*	-18.8%[38.3 µM]
O=C(Nc1ccc(-n2nncc2-c2ccco2)cc1)c1cccc(F)c1	-7.6%	12.2	5.0	12.6µM*	u	22.2%
COC(=O)c1ccccc1NC(=O)c1cc2nc(-c3ccccc3)cc(-c3ccccc3)n2n1	x	x	-1.8	x	x	x
Cc1c(Cl)c(-c2n[nH]c(=S)n2-c2ccc(F)cc2)nn1C	-1.6%	10.2	u	-21.5%	u	11.2µM*
CC(=O)c1ccc(N2CCN(c3ccc(S(=O)(=O)NCCCN(C)C)cc3[N+](=O)[O-])CC2)cc1	x	x	x	x	18.9µM*	11.9%
CC(/C=N/NC(=O)c1cccs1)=C\c1ccco1	x	x	x	x	7.94µM*	-0.5%
COc1cccc(S(=O)(=O)N2CCN(Cc3ccc4c(c3)OCO4)CC2)c1	x	x	-8.2	x	x	x
COC(=O)c1ccc(N2C(=O)CC(SCCN)C2=O)cc1 (centres undefined)	-0.8%	1.2	10.3	-6.1%	12.6µM*	-12.9%[38.3 µM]
CCCOc1ccc(N2C(=O)CC(N3CCOCC3)C2=O)cc1 (centres undefined)	1.7%	u	3.9	-7.1%	25.1µM*	-0.2%[38.3 µM]
O=C(c1cc(-c2ccc(F)cc2)on1)N1CCCC1	-7.4%	8.2	-3.5	x	-4.6%	x
CSC(=NC#N)N1CCN(C(=NC#N)SC)CC1	x	x	x	x	u	0.4%
O=C(c1ccc(Cl)c([N+](=O)[O-])c1)N1CCN(c2ccccn2)CC1	-0.4%	15.0	x	-4.2%	10µM*	10.8%
COc1ccc(NC(=O)CCC(=O)c2ccc(-c3ccccc3)cc2)cc1	0.9%	u	-14.8	0.1%	7.9%	31.6µM*
COC(=O)C1=C(C)OC(N)=C(C#N)C1c1ccc(OC)c(OC)c1OC (centres undefined)	1.1%	u	-2.9	-8.5%	0.1%	5.4%[38.3 µM]
O=S(=O)(c1ccccc1)N1N=C(c2cccs2)CC1c1ccc(F)cc1 (centres undefined)	2.6%	u	4.7	-10.2%	-8.6%	10.9%[38.3 µM]
NS(=O)(=O)c1ccc(N2CCCC2=O)c([N+](=O)[O-])c1	x	x	x	x	-14.6%	-0.8%
O=c1[nH]c2cc3c(cc2cc1CN(CCc1ccccc1)Cc1nnnn1C1CCCC1)OCCO3	-7.5%	u	-4.7	u	u	2.9%[38.3 µM]
COCCNC(=O)CSc1nc(-c2ccccc2)[nH]c1-c1ccc(OC)cc1	x	x	1.3	x	x	x
O=C(N/N=C/c1c(-c2ccccc2)[nH]c2ccccc12)c1cccnc1	x	x	x	x	1.4%	-1.1%
CC1(C)C(=O)C(c2ccccc2)=C2CN3C(=O)N(CCc4ccccc4)C(=O)C3(Cc3ccc(F)cc3)C=C21 (centres undefined)	-0.9%	x	x	-12.9%	-8.3%	3.6%
COc1ccc(-c2cnc(N)n2CC2CCCO2)cc1 (centres undefined)	2.1%	u	6.2	-18.1%	39.8µM*	-0.2%[38.3 µM]
SMILES	ALOX12 inhib	PNC inhibitor	IMPase inh	HPGD block	ALDH1A1 inh	IMPase Li cell
Cc1ccccc1NC(=O)Cn1cccc1	1.6%	u	2.7	31.6µM*	8.0%	-1.5%[38.3 µM]
Cc1cc(C(=O)N/N=C2\CC(=O)CC(C)(C)C2)c(C)n1-c1ccccc1	-6.1%	-94.6*	x	-21.6%	u	6.7%
O=C(CSC1=NC2(CCCCCC2)N=C1c1ccccc1)Nc1ccc2c(c1)OCCO2	-7.2%	-118.9*	x	-14.3%	22.4µM*	18.0%
Cc1ccc(NC(=O)C(c2ccc(Cl)cc2Cl)N2CCCC2)cc1 (centres undefined)	-2.3%	57.5	-3.8	1.7%	8.3%	-0.1%
Cc1ccc2[nH]c3c(c2c1)CN(C(=O)CN1CCN(c2ccccc2F)CC1)CC3	-9.3%	9.7	-1.2	-13.8%	8.91µM*	16.7%[38.3 µM]
CCOC(=O)c1c(C)n(C(=O)c2ccco2)c(=O)n1C(=O)c1ccco1	-1.2%	21.9	-1.6	22.4µM*	10.5%	-2.2%[38.3 µM]
Cc1cccc(CNc2ncncc2-c2cccnc2)c1	x	x	x	x	-5.9%	8.2%
Cc1ccc(-n2[nH]c(C)c(C=Nc3ccc(S(=O)(=O)Nc4nccs4)cc3)c2=O)cc1C	0.5%	5.0	x	u	4.2%	17.8%
CCN1CCN(CC(O)COCC2COc3ccccc3O2)CC1 (centres undefined)	x	x	x	x	28.2µM*	-4.6%
COc1ccccc1CNC(=O)C(CC(C)C)NC(=O)C1CCC(C)CC1 (centres undefined)	0.7%	-102.3*	3.3	-9.4%	-1.6%	6.3%[38.3 µM]
COc1ccccc1-n1cnnc1SCC(=O)Nc1nc(C)c(Cl)cc1Cl	0.1%	u	1.7	3.5%	u	-2.9%
C=C1CCC[C@]2(C)C[C@H]3OC(=O)[C@H](CNCCc4ccccc4OC)C3CC12 (some centres undefined)	x	x	x	-1.8%	8.91µM*	23.3%
COc1ccc(COC(=O)C2=C(C)NC(=O)CC2c2cccc(Cl)c2Cl)cc1 (centres undefined)	x	x	-0.8	x	x	x
O=C(NC1CCCCC1)c1cccs1	6.6%	-2.7	-9.2	31.6µM*	-12.0%	13.7%[38.3 µM]
CCC(=O)N1CCN(c2ccc(NC(=S)NC(=O)c3ccc(OC)c([N+](=O)[O-])c3)cc2)CC1	x	x	x	x	11.2µM*	8.9%
CCN(Cc1ccccc1)Cc1c(O)ccc2c(=O)c(-c3ccccc3Cl)c(C(F)(F)F)oc12	x	x	0.7	x	x	x
CCOc1ccc2[nH]c(=O)c(CN(CCO)C(c3nnnn3C3CCCCC3)C(C)C)cc2c1 (centres undefined)	-4.3%	-9.3	-2.1	-16.5%	12.6µM*	-11.2%[38.3 µM]
N#Cc1cccc(-c2ccc3ncnc(NCCN4CCOCC4)c3c2)c1	x	x	x	x	-6.5%	8.5%
COC(=O)c1ccccc1NC(=O)CSc1nnnn1-c1ccc(C)cc1C	-2.0%	-6.4	11.4	-18.7%	u	10µM*
Cc1cc2c3c(cccc3n1)C(=O)c1ccccc1-2	x	x	x	-3.3%	-10.6%	0.7%
COc1ccc(NC(=S)Nc2ccc(N)c([N+](=O)[O-])c2)cc1	-2.8%	-20.9	6.0	u	25.1µM*	3.1%[38.3 µM]
